Laboratory results from PubChem BioAssay (NCI).
The panel holds about 79,000 compounds, 15% with a hit somewhere; the sample as a whole holds those more often. The source made the active and inactive calls. No stated cut-off is given here; in the data, active means growth inhibition above about 70%; inactive means the rest.

What was measured:
[1] = NCI Yeast Anticancer Drug Screen. Data for the rad50 strain (AID 155);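 further: 0% = growth of vehicle-only cultures of the same strain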; conditions: S. cerevisiae rad50 strain growth inhibition; at 50.0 µM; stronger effect = higher value
Method in brief: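 DNA repair mutant yeast, compound exposure, growth read-out; inhibition is taken relative to vehicle.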

[2] = NCI Yeast Anticancer Drug Screen. Data for the mec2-1 strain (AID 157); conditions: S. cerevisiae mec2-1 strain, at 50.0 µM, stronger effect = higher value
Method in brief: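 mec2-1 yeast strain, carrying an alteration in DNA damage repair or cell cycle control, was exposed to compounds; growth inhibition was measured relative to vehicle-treated controls.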

[3] = NCI Yeast Anticancer Drug Screen. Data for the sgs1 mgt1 strain (AID 161);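 further: 0% = growth of cultures given vehicle only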; conditions: S. cerevisiae sgs1 mgt1 strain, at 50.0 µM, stronger effect = higher value
Method in brief: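 Percent growth inhibition was derived by comparing compound-exposed mutant yeast with vehicle-exposed cultures. The strain carries alterations in DNA damage repair.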

[4] = NCI Yeast Anticancer Drug Screen. Data for the cln2 rad14 strain (AID 165);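 further: 0% = growth equal to vehicle treated cultures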; conditions: S. cerevisiae cln2 rad14 strain, at 50.0 µM, stronger effect = higher value
Method in brief: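 Yeast carrying cln2 and rad14 alterations (cell cycle control and DNA damage repair) were exposed to compounds. Growth inhibition was measured against vehicle-treated controls.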

[5] = NCI Yeast Anticancer Drug Screen. Data for the bub3 strain (AID 167); conditions: S. cerevisiae bub3 mutant strain, at 50.0 µM, stronger effect = higher value
Method in brief: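 In this screen, a yeast mutant lacking normal mitotic checkpoint function is challenged with compound. Relative growth versus vehicle gives the inhibition value.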

[6] = NCI Yeast Anticancer Drug Screen. Data for the mlh1 rad18 strain (AID 175); conditions: S. cerevisiae mlh1 rad18 strain growth inhibition; at 50.0 µM; stronger effect = higher value
Method in brief: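 Growth inhibition of the yeast strain was measured after compound exposure and expressed relative to vehicle-treated controls. The strain carries defined defects in DNA damage repair.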

Measured: growth inhibition

CCC(=O)N(C)[C@@H]1Oc2ccc(O)cc2[C@]1(C)c1cc(O)ccc1O
inactive: [1] 0.35% | [2] 2.25% | [3] 14.8% | [4] 19.9% | [5] 6.7% | [6] 9.95%

CCCCCC(=O)OC
inactive: [1] 4.75% | [2] -8.15% | [3] -28.4% | [4] -17.1% | [5] -11.2% | [6] 10.8%

O=C1c2ccccc2C(=O)N1Nc1ccccc1
inactive: [1] 6.6% | [2] 3.2% | [3] 7.45% | [4] -8.1% | [5] 3.1% | [6] 16.5%

O=C(O)/C(Cc1ccc([N+](=O)[O-])cc1)=N\O
inactive: [1] -4.2% | [2] 6.85% | [3] -25.4% | [4] -16.6% | [5] 17.4% | [6] -2.8%

COc1cc2cc(-c3ccc(Cl)c(Cl)c3)[n+](C)cc2cc1OC
inactive: [1] 36% | [2] 20.1% | [3] 35.3% | [4] 21.6% | [5] -3.55% | [6] 13.7%

CCC(C)(O)P(=O)(O)O (stereo unspecified)
inactive: [1] 5.15% | [2] 7.1% | [3] 0.35% | [4] -30.4% | [5] 0.85% | [6] 7.6%

O=c1sc2ccccc2n1CCN(CCn1c(=O)sc2ccccc21)c1ccccc1
inactive: [1] 39.7% | [2] -7.75% | [3] 13.6% | [4] -45.5% | [5] 1.65% | [6] 14.2%

CC(=O)CCc1cccc([N+](=O)[O-])c1
inactive: [1] -17.6% | [2] -5.1% | [3] -14.5% | [4] -6.85% | [5] -0.15% | [6] -7.25%

CC(=O)Nc1nc2ncc(CN(C(C)=O)c3ccc(C(=O)O)cc3)nc2c(=O)[nH]1
inactive: [1] -19.3% | [2] -8.6% | [3] -38.1% | [4] -8.65% | [5] -21.1% | [6] -10.2%

CC(=O)OC1CCC2(C)C(CCC3C2CCC2(C)C3CC3OC(CCC(C)CO)C(C)C32)C1 (stereo unspecified)
inactive: [1] 14.8% | [2] 8.55% | [3] -0.45% | [4] 19.6% | [5] -0.75% | [6] 10.1%

CCOC(=O)/C(=C\n1c(=O)[nH]c(=O)[nH]c1=S)C(=O)c1ccccc1
inactive: [1] -22.8% | [2] -17.4% | [3] -9.25% | [4] 7.35% | [5] -17.9% | [6] -13.2%

O=C1CS/C(=N/C(=O)Nc2ccc(Cl)cc2)N1
inactive: [1] -1.9% | [2] 32.5% | [3] 16.1% | [4] -9.55% | [5] -6.95% | [6] 14.5%

COC(=O)C(C)n1c(C)csc1=S (stereo unspecified)
inactive: [1] -0.15% | [2] 4.85% | [3] -1.05% | [4] -26.4% | [5] 16.6% | [6] -0.55%

Cn1ccc(=O)n(C)c1=O
inactive: [1] -8.15% | [2] -10.8% | [3] 2% | [4] 5.15% | [5] 5.05% | [6] 2.25%

O=P(CCc1ccccc1)(OCCCl)OCCCl
inactive: [1] 10.2% | [2] 2.15% | [3] 3.85% | [4] 14.3% | [5] 6.5% | [6] -5%

CC(O)C(NC(=O)c1cnc2ccccc2n1)C(=O)O (stereo unspecified)
inactive: [1] -8.45% | [2] -5.1% | [3] 17.8% | [4] -17.1% | [5] 15.9% | [6] -11.8%

COc1cc2c3c(c1)nc(C)n3C(=O)C(C)S2 (stereo unspecified)
inactive: [1] -26.8% | [2] -46.9% | [3] -22.9% | [4] 12.3% | [5] 11.3% | [6] -22%

[C-]#[N+]C1(c2ccccc2)C2CC3CC(C2)CC1C3 (stereo unspecified)
inactive: [1] -1.7% | [2] -7.05% | [3] -4.35% | [4] -16.9% | [5] -4.25% | [6] 9.35%

c1ccc(SCc2ccc3c(c2)OCO3)cc1
inactive: [1] 27.4% | [2] 1.4% | [3] 18.2% | [4] 9.25% | [5] 18.8% | [6] 16.8%

Cc1c(O)cccc1C(=O)C[n+]1ccccc1
inactive: [1] 3.85% | [2] -8% | [3] 10.8% | [4] -24.9% | [5] -6.9% | [6] 1.25%

O=S(=O)(O)CNc1ccc(Cl)cc1
inactive: [1] 15.8% | [2] -12.7% | [3] 4.05% | [4] -29.7% | [5] -23.1% | [6] 4.05%

CNC(=O)C(c1ccccc1)C(O)c1ccccc1 (stereo unspecified)
inactive: [1] 10.8% | [2] -3.7% | [3] -11.4% | [4] 10.4% | [5] -0.15% | [6] -10.5%

O=C(O)c1ccccc1SC(Sc1ccccc1C(=O)O)c1ccc(Cl)cc1
inactive: [1] 4.8% | [2] -9.15% | [3] -9% | [4] -11.9% | [5] -4.1% | [6] 15.2%

O=CC(=C\c1cccs1)/C(C=O)=C\c1cccs1
active: [1] 99.3% | [2] 99.5% | [3] 99.5% | [4] 99.1% | [5] 99.4% | [6] 88.5%

Nc1ccc(OCCCc2c(N)nc(N)nc2N)c(Cl)c1
active: [1] 98% | [2] 99.1% | [3] 99.3% | [4] 98.2% | [5] 98.3% | [6] 98.5%

Nc1cc(=O)[nH]c(=S)n1-c1ccccc1
inactive: [1] -7% | [2] 2.5% | [3] -12.2% | [4] -16.1% | [5] -2.5% | [6] -9.65%

COc1ccc(C2C(=O)c3ccc(OC)cc3OC2c2cccnc2)cc1 (stereo unspecified)
inactive: [1] 14.9% | [2] -8.8% | [3] 53.7% | [4] 29.6% | [5] 45.8% | [6] 25.2%

CC(=O)Nc1cc2cc(N=CN(C)C)ccc2oc1=O
inactive: [1] -24.9% | [2] -43.4% | [3] -16.4% | [4] -10.8% | [5] -18.1% | [6] -7.4%

CC(=O)N(C(C)=O)c1cc2c3ccccc3ccc2c2ccccc12
inactive: [1] 22.4% | [2] -6.3% | [3] 31.1% | [4] 15.1% | [5] 32.8% | [6] 29.4%

CC(=O)OCC1OC(SC2=NC(=O)/C(=C/c3ccccc3)S2)C(OC(C)=O)C(OC(C)=O)C1OC(C)=O (stereo unspecified)
inactive: [1] 40.2% | [2] 35.4% | [3] 55.4% | [4] 15.8% | [5] -4.1% | [6] 43.8%

O=C(Nc1ccccn1)c1ccccc1
inactive: [1] 35% | [2] 19.6% | [3] 15.6% | [4] 11.6% | [5] 26.4% | [6] 31.8%

C=CS(=O)CCCCCCC (stereo unspecified)
inactive: [1] 25.1% | [2] -1.3% | [3] -13.9% | [4] -68.5% | [5] 4.45% | [6] -34.4%

Cc1ccc(N(C)c2cc(=O)n(C)c(=O)[nH]2)cc1C
inactive: [1] 14.4% | [2] 16.2% | [3] 10.3% | [4] 28.3% | [5] 12.4% | [6] 14.4%

COc1ccc(C(=O)C/C(=N\N(C(=O)c2ccc(OC)cc2)c2ccccc2)c2ccc(OC)cc2)cc1
inactive: [1] 13.6% | [2] -24.8% | [3] 9.9% | [4] -21.1% | [5] -9.85% | [6] 6.5%

Cc1ccc(O)c(C(C)(C)C)c1
inactive: [1] 14.9% | [2] -8% | [3] 20.4% | [4] 21.3% | [5] -0.65% | [6] 8.5%

CN(/N=C/c1ccccc1)c1nnnn1-c1ccccc1
inactive: [1] 3.2% | [2] -5.7% | [3] -5.85% | [4] 33% | [5] 0.6% | [6] 9.9%

CC(=O)NNc1nc(C)c(C(/C=C/c2ccc([N+](=O)[O-])cc2)=N/NC(N)=S)s1
inactive: [1] -8.6% | [2] -2.25% | [3] -10% | [4] -12.4% | [5] -7.2% | [6] 6.7%

Cc1c(Br)cc(Br)c(O)c1Br
inactive: [1] 37.3% | [2] 26.9% | [3] 23.7% | [4] -29.4% | [5] 9.1% | [6] 31.1%

CC(=O)OC12C=CC(=O)N1c1ccccc1C(=O)O2 (stereo unspecified)
inactive: [1] 18.4% | [2] 8.8% | [3] 25% | [4] 29.2% | [5] 13.8% | [6] 42.4%

[O-]/[N+]1=[N+](\[O-])c2ccccc2COCc2ccccc21
inactive: [1] -5.2% | [2] -12.3% | [3] -12.4% | [4] -44.5% | [5] -8.1% | [6] -14.2%

Oc1ccccc1C=Nc1ccc(Cl)cn1
inactive: [1] 17.2% | [2] 15.2% | [3] 16.2% | [4] 21.6% | [5] 18.9% | [6] 20.8%
